The test system of test [1] is ULK3. To be noted: concentration: 1 μM, replicates: in singlicate; n = 1.
Test [2] has as its system T1, VEGFR2.
T1 construct: gene KDR
The note with it: concentration: 1 μM, replicates: in singlicate; n = 1.

The test system of test [3] is T2, VPS34.
T2 construct: gene PIK3C3
To be noted: concentration: 1 μM, replicates: in singlicate; n = 1.

Test [4] relates to VRK2. To be noted: concentration: 1 μM, replicates: in singlicate; n = 1.
Test [5] relates to WEE1. The note with it: concentration: 1 μM, replicates: in singlicate; n = 1.
For test [6], the system named is WEE2. The note with it: concentration: 1 μM, replicates: in singlicate; n = 1.
Test [7] deals with WNK1. The note with it: concentration: 1 μM, replicates: in singlicate; n = 1.
For test [8], the system named is WNK2. To be noted: concentration: 1 μM, replicates: in singlicate; n = 1.
For test [9], the system named is WNK3. To be noted: concentration: 1 μM, replicates: in singlicate; n = 1.
In test [10] the test system is WNK4. To be noted: concentration: 1 μM, replicates: in singlicate; n = 1.
The test system of test [11] is T3, YANK1.
T3 construct: gene STK32A
To be noted: concentration: 1 μM, replicates: in singlicate; n = 1.

The subject of test [12] is T4, YANK2.
T4 construct: gene STK32B
The note with it: concentration: 1 μM, replicates: in singlicate; n = 1.

Test [13] concerns T5, YANK3.
T5 construct: gene STK32C
The note with it: concentration: 1 μM, replicates: in singlicate; n = 1.

For test [14], the system named is T6, YES.
T6 construct: gene YES1
The note with it: concentration: 1 μM, replicates: in singlicate; n = 1.

The test system of test [15] is T7, YSK1.
T7 construct: gene STK25
The note with it: concentration: 1 μM, replicates: in singlicate; n = 1.

Test [16] deals with T8, YSK4.
T8 construct: gene MAP3K19
The note with it: concentration: 1 μM, replicates: in singlicate; n = 1.

The test system of test [17] is ZAK. To be noted: concentration: 1 μM, replicates: in singlicate; n = 1.
Test [18] deals with ZAP70. The note with it: concentration: 1 μM, replicates: in singlicate; n = 1.
The test system of test [19] is T9, p38-alpha.
T9 construct: gene MAPK14
To be noted: n = 1.

The subject of test [20] is T10, p38-beta.
T10 construct: gene MAPK11
To be noted: concentration: 1 μM, replicates: in singlicate; n = 1.

Where [21] appears, read: concentration: 1 μM, replicates: in singlicate.

The structures appear in SMILES notation. Where two headings read alike, the source gives them in different places.
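Further: KINOMEscan kinase panel screen.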

Regarding `CCCC(=O)Nc1n[nH]c2ncc(-c3cccc4ccccc34)cc12` [SB-642057], the “%Inh” value in test [1] is given as 26%; in [2], 11%; in test [3], 0%; in test [4], 0%; in [5] it was 6%; in [6] it was 0%. Moreover, the “%Inh” value in test [7] is listed as 12%; in test [8] it was 6%; in test [9], 0%; in test [10], 0%; in test [11], 0%; in test [12], 6%. Besides, the “%Inh” value in test [13] is 42%; in test [14] it was 9%; in test [15], 8%; in [16], 57%; in test [17], 54%; in test [18], 0%. For the same compound, the results for the “%Inh” value in test [19] (setting [21]) and in [20] were 14% and 4%, respectively.

Take `COc1cccc(-n2cnc3c(N)ncnc32)c1` [SKF-97416]: the “%Inh” value in test [1] came to 27%; in test [2] it was 15%; in test [3], 45%; in test [4], 8%; in test [5] it was 2%; in test [6], 0%. Moreover, the “%Inh” value in [7] is 7%; in [8] it was 0%; in test [9], 38%; in test [10], 43%; in test [11] it was 4%; in [12], 0%. The “%Inh” value is on record as 1% in test [13]; 0% in test [14]; 0% in [15]; 45% in test [16]; 42% in [17]; 25% in [18]. Besides, the entries for the “%Inh” value in [19] (setting [21]) and in [20] were 0% and 22%, respectively.

As for `COC(=O)c1c(-c2ccccc2)c2cc(C)ccc2c(=O)n1Cc1ccccc1`, the “%Inh” value in [1] was 0%; in test [2] it was 0%; in [3] it was 0%; in [4], 0%; in test [5], 0%; in test [6], 6%. Besides, the “%Inh” value in [7], in test [8], in [9], in [10], in [11] and in test [12] was 0% throughout. Moreover, the “%Inh” value in test [13] came out at 17%; in [14], 0%; in test [15], 0%; in test [16], 0%; in [17], 25%; in test [18], 0%. The “%Inh” value was determined as 8% in [19] (setting [21]) and 0% in test [20].

Regarding `O=C(NCCNc1ccnc(Nc2ccc(F)cc2)n1)Nc1ccc2c(c1)OCO2` [GSK1379882], the “%Inh” value is 21% in test [1]; 9% in test [2]; 0% in [3]; 0% in test [4]; 13% in test [5]; 6% in test [6]. In addition, the “%Inh” value is 5% in [7]; 18% in test [8]; 30% in [9]; 12% in [10]; 0% in test [11]; 1% in test [12]. The “%Inh” value in test [13] is reported as 0%; in test [14], 0%; in test [15] it was 17%; in test [16] it was 9%; in test [17], 100%; in test [18], 0%. In addition, the “%Inh” value stood at 19% in test [19] (setting [21]) and 0% in test [20].

Turning to `COc1cc2nccc(Nc3cccc(Oc4ccccc4)c3)c2cc1OC.Cl` [GW284543], the “%Inh” value in test [1] came out at 8%; in [2] it was 12%; in test [3], 35%; in [4] it was 0%; in test [5], 8%; in [6], 14%. For the same compound, the “%Inh” value in test [7] was found to be 0%; in test [8], 11%; in [9], 10%; in test [10], 0%; in test [11], 5%; in test [12] it was 0%. The “%Inh” value is given as 1% in test [13]; 19% in test [14]; 0% in test [15]; 0% in [16]; 17% in [17]; 0% in test [18]. Besides, the “%Inh” value in [19] (setting [21]) and in test [20] was 0% each time.

For `O=C(NCc1cccs1)c1cc(C(=O)c2c(Cl)cccc2Cl)c[nH]1` [GW823670], the “%Inh” value in test [1] was 0%; in test [2], 0%; in test [3], 0%; in test [4] it was 0%; in [5], 2%; in test [6], 5%. Besides, the “%Inh” value in [7], in test [8], in test [9], in test [10], in [11] and in [12] was 0% each time. Also, the “%Inh” value in test [13] came out at 0%; in test [14], 0%; in [15], 11%; in [16], 0%; in test [17], 0%; in test [18], 0%. Also, the “%Inh” value worked out at 23% in [19] (1 µM) and 9% in [20].

For `O=c1cc(N2CCOCC2)nc2n(Cc3ccc(F)c(Cl)c3)ccn12` [GSK2297099], the “%Inh” value in test [1] came out at 8%; in test [2] it was 4%; in test [3] it was 95.2%; in test [4], 0%; in test [5], 2%; in [6], 3%. The “%Inh” value in test [7] was 8%; in [8], 4%; in test [9] it was 5%; in test [10], 6%; in [11] it was 1%; in test [12], 11%. In addition, the “%Inh” value in test [13] was 0%; in test [14], 11%; in [15], 18%; in test [16], 6%; in test [17], 5%; in test [18], 0%. Besides, the “%Inh” value in test [19] (setting [21]) and in test [20] was 0% throughout.

As to `Nc1n[nH]c2ncc(-c3ccccc3)cc12` [SB-517081], the “%Inh” value in [1] worked out at 14%; in [2], 16%; in [3] it was 0%; in test [4], 11%; in test [5] it was 17%; in test [6], 2%. For the same compound, the “%Inh” value in [7] came to 12%; in test [8], 0%; in [9], 27%; in [10], 35%; in test [11], 9%; in test [12], 0%. Besides, the “%Inh” value turned out to be 23% in test [13]; 20% in test [14]; 8% in test [15]; 52% in test [16]; 25% in test [17]; 0% in test [18]. Besides, the “%Inh” value in test [19] (setting [21]) is reported as 13%; in test [20], 0%.
